The values that follow come from ChEMBL document CHEMBL2218924, “A broad activity screen in support of a chemogenomic map for kinase signalling research and drug discovery” (Biochem J, 2013).

The structures appear in SMILES notation.

Test [1] has as its target Serine/threonine-protein kinase SIK1 (Homo sapiens) (UniProt P57059). Particulars: at 10 µM.
Test [2] concerns the target SRSF protein kinase 1 (Homo sapiens) (UniProt Q96SB4). Particulars: at 1 µM.
For test [3] the target is unchanged. Particulars: at 10 µM.
Test [4] addresses SRSF protein kinase 2 (Homo sapiens) (UniProt P78362). Particulars: at 1 µM.
For test [5] the target is unchanged. The settings on record: at 10 µM.
Test [6] addresses Serine/threonine-protein kinase 33 (Homo sapiens) (UniProt Q9BYT3). Particulars: at 1 µM.
For test [7] the target is unchanged. The settings on record: at 10 µM.
In test [8] the target is Serine/threonine-protein kinase PLK2 (Homo sapiens) (UniProt Q9NYY3). The settings on record: at 1 µM.
The target is the same in test [9]. The settings on record: at 10 µM.
Test [10] deals with Tyrosine-protein kinase SYK (Homo sapiens) (UniProt P43405). The settings on record: at 1 µM.
Test [11] shares this target. Particulars: at 10 µM.
Test [12] has as its target T1, Mitogen-activated protein kinase kinase kinase 7 (Homo sapiens) (UniProt O43318).
T1 sequence (whole entry): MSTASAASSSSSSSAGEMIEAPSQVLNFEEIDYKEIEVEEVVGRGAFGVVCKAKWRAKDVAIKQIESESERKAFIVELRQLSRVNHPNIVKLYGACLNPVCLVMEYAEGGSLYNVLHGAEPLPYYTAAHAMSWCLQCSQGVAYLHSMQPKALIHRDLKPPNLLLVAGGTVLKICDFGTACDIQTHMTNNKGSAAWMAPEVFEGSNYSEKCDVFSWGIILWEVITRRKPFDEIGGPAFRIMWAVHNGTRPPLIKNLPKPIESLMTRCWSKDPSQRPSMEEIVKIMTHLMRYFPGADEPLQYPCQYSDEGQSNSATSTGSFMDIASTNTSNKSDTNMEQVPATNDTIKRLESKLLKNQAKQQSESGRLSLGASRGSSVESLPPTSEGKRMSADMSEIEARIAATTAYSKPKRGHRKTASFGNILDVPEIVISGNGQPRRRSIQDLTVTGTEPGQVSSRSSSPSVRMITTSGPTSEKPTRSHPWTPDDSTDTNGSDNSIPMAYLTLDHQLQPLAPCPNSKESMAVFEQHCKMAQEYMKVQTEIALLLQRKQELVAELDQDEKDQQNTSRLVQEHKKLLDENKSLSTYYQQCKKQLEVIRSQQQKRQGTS
Particulars: at 1 µM.

Test [13] has as its target T1, Mitogen-activated protein kinase kinase kinase 7 (Homo sapiens). Particulars: at 10 µM.
Test [14] addresses T2, Serine/threonine-protein kinase TAO1 (Homo sapiens) (UniProt Q7L7X3).
T2 sequence (whole entry): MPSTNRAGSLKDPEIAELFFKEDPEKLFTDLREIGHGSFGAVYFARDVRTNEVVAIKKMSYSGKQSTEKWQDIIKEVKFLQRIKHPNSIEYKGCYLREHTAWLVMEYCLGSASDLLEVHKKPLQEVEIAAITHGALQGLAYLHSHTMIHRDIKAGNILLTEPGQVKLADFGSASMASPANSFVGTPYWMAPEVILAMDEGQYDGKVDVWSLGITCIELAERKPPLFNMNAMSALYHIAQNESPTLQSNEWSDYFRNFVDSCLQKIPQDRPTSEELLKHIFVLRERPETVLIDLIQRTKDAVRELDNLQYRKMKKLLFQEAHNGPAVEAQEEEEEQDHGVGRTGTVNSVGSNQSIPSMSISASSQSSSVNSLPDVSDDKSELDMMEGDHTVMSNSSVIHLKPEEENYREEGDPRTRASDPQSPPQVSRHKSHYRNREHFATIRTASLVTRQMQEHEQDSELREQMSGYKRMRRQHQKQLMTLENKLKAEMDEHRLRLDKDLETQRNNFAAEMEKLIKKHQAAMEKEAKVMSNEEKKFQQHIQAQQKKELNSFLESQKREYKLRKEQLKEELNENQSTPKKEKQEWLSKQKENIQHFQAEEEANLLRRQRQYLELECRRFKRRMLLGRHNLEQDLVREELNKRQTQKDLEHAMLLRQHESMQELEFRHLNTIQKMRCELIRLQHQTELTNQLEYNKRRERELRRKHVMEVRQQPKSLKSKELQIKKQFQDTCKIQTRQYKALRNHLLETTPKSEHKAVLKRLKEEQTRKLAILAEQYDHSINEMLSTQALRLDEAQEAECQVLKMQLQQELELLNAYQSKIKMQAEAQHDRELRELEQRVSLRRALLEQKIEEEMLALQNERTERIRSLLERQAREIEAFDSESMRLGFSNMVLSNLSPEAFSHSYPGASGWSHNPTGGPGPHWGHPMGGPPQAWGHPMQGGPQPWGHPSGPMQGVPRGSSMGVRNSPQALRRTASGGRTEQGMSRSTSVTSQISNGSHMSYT
Particulars: at 1 µM.

Test [15] concerns the target T2, Serine/threonine-protein kinase TAO1 (Homo sapiens). Particulars: at 10 µM.
For test [16], the target named is T3, Serine/threonine-protein kinase TAO2 (Homo sapiens) (UniProt Q9UL54).
T3 sequence (whole entry): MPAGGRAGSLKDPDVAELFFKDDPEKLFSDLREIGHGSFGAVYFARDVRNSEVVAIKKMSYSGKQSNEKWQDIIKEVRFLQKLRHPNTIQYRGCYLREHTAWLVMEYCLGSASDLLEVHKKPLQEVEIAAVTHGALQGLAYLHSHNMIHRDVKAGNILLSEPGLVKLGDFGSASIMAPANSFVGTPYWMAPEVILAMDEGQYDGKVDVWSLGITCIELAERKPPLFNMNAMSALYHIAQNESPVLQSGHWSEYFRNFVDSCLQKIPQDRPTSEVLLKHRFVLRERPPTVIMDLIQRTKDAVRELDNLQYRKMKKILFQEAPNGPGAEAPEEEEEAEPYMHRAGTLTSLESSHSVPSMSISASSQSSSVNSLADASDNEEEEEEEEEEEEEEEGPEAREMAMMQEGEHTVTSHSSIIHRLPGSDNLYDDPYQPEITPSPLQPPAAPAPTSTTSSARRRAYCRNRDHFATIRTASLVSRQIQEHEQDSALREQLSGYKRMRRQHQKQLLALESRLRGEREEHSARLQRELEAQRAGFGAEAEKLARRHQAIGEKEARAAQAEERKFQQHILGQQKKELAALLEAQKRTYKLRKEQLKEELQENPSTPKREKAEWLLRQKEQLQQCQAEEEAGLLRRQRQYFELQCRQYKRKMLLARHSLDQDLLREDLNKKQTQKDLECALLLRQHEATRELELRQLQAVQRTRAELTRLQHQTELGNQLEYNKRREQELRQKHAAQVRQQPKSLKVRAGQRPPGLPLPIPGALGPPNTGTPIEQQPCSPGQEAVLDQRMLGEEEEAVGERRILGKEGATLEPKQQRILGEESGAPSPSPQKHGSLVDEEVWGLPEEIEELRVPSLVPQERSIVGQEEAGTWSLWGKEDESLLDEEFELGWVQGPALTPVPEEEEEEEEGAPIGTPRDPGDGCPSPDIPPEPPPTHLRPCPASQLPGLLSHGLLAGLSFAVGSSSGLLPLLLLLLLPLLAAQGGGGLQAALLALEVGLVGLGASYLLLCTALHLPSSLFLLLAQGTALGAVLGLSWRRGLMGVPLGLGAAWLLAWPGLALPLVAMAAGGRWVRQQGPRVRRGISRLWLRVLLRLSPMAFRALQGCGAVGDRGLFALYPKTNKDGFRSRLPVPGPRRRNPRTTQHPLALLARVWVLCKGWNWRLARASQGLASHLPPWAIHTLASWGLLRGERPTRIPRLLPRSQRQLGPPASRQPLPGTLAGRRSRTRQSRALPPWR
Particulars: at 1 µM.

The target in test [17] is T3, Serine/threonine-protein kinase TAO2 (Homo sapiens). Particulars: at 10 µM.
Test [18] addresses T4, Serine/threonine-protein kinase TAO3 (Homo sapiens) (UniProt Q9H2K8).
T4 sequence (whole entry): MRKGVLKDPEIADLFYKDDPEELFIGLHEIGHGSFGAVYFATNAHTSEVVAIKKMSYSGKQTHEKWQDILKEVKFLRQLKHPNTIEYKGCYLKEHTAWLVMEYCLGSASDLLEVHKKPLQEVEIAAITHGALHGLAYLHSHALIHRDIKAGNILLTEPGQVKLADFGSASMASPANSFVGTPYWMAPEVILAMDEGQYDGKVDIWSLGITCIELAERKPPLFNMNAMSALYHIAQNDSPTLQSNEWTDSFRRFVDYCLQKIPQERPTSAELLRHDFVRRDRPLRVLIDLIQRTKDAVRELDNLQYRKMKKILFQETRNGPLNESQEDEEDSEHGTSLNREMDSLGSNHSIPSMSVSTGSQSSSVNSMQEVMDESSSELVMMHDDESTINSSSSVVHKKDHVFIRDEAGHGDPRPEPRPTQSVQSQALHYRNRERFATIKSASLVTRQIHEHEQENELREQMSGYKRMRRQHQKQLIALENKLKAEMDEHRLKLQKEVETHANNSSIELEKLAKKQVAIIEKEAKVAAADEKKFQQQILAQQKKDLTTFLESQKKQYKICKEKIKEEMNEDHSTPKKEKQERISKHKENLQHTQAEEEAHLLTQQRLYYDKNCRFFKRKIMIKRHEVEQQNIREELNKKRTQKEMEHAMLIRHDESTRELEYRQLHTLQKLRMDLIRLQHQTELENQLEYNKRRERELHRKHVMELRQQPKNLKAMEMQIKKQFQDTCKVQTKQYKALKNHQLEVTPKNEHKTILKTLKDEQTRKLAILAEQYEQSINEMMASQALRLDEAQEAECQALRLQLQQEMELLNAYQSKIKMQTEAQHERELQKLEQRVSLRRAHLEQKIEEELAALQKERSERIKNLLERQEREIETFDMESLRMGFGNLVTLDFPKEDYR
Particulars: at 1 µM.

In test [19] the target is T4, Serine/threonine-protein kinase TAO3 (Homo sapiens). The settings on record: at 10 µM.
Test [20] deals with T5, Serine/threonine-protein kinase TBK1 (Homo sapiens) (UniProt Q9UHD2).
T5 sequence (whole entry): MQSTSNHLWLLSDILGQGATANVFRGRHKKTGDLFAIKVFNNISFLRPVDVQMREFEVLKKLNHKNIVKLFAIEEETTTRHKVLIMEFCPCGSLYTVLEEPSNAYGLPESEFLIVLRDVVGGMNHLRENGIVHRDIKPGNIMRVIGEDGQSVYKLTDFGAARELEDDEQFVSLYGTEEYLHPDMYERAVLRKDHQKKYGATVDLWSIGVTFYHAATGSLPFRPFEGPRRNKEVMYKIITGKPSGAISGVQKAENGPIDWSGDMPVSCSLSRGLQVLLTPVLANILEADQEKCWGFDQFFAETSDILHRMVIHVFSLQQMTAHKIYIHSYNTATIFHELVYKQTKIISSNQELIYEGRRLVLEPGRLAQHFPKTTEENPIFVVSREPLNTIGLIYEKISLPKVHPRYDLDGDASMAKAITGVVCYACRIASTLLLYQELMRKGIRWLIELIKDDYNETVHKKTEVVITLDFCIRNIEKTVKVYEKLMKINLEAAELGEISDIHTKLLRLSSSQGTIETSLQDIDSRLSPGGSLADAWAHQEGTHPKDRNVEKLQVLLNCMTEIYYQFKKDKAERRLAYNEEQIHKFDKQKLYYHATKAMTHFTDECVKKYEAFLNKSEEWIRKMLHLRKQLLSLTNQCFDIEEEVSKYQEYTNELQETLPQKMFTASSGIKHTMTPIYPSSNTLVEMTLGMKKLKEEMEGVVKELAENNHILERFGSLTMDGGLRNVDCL
Particulars: at 1 µM.

Chain of SRSF protein kinase 2 (Homo sapiens) (P78362 whole entry, looked up): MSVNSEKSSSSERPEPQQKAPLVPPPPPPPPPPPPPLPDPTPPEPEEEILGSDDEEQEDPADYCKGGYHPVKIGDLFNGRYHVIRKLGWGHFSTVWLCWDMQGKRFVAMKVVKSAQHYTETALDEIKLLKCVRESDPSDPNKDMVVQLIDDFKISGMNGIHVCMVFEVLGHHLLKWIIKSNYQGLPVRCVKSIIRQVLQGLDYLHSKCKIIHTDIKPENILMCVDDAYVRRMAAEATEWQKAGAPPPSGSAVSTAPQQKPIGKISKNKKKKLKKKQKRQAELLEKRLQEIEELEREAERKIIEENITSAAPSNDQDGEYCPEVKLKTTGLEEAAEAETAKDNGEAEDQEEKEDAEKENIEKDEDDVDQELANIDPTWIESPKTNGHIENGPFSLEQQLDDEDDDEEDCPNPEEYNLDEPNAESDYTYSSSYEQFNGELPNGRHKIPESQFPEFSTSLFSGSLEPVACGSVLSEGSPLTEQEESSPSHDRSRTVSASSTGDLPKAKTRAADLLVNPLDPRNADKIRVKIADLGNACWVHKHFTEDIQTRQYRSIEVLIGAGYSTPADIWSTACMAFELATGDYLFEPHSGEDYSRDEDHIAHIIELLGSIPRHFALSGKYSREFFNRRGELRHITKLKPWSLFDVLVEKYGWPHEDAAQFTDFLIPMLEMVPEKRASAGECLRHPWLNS
Chain of SRSF protein kinase 1 (Homo sapiens) (Q96SB4 whole entry): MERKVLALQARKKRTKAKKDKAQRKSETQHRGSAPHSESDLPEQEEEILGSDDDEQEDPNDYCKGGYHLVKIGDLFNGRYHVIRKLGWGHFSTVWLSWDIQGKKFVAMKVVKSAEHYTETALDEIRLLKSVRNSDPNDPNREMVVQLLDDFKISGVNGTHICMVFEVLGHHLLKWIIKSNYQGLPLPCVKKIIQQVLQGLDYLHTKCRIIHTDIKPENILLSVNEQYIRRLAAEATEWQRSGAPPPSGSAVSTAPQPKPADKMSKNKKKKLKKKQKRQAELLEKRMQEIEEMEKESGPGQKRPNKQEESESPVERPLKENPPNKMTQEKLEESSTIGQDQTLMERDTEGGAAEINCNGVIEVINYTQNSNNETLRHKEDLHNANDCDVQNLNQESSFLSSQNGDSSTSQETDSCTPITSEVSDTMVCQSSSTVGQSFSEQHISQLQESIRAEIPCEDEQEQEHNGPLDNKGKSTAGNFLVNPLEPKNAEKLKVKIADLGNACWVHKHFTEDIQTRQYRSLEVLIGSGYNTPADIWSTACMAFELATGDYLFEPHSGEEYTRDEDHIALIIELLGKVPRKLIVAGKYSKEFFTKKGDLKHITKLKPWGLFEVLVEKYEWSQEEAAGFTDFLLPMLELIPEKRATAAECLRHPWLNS
Chain of Serine/threonine-protein kinase SIK1 (Homo sapiens) (P57059 whole entry): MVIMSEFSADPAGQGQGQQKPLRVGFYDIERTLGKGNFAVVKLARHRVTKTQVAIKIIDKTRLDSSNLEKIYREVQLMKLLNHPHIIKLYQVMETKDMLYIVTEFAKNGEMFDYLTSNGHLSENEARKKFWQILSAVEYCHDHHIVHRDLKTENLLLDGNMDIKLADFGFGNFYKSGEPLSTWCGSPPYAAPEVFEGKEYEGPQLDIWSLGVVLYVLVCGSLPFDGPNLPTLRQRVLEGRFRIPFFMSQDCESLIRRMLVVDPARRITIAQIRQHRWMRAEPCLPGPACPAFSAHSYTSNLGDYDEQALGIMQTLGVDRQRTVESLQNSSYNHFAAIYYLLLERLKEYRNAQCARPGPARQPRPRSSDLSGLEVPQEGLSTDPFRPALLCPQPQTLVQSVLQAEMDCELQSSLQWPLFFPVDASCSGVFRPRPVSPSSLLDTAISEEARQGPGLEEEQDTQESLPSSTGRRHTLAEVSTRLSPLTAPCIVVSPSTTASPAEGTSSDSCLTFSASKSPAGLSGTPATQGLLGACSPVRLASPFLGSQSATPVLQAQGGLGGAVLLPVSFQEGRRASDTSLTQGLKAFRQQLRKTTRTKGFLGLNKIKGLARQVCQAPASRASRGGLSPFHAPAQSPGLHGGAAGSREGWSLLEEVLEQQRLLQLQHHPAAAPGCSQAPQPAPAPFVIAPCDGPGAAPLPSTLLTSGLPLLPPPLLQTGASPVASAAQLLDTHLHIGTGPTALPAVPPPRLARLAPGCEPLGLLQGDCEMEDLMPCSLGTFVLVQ
Chain of Serine/threonine-protein kinase PLK2 (Homo sapiens) (Q9NYY3 whole entry, looked up): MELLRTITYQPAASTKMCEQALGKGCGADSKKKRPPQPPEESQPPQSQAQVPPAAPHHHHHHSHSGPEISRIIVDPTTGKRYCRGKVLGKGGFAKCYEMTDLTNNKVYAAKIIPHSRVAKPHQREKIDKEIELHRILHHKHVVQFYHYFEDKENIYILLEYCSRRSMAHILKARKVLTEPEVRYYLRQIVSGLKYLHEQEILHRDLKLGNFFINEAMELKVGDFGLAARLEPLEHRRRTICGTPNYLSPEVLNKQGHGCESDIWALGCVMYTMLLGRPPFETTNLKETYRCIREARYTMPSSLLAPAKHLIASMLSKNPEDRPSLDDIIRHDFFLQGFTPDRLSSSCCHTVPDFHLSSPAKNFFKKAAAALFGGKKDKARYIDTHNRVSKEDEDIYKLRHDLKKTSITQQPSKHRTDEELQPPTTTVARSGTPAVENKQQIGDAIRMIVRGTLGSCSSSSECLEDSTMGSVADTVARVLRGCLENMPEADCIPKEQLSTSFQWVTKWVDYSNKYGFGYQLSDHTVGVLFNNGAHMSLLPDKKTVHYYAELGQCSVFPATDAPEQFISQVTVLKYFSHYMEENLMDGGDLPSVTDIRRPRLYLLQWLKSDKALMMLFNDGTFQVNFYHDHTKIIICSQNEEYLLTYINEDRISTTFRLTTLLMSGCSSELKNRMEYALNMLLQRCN
Chain of Serine/threonine-protein kinase 33 (Homo sapiens) (Q9BYT3 whole entry, looked up): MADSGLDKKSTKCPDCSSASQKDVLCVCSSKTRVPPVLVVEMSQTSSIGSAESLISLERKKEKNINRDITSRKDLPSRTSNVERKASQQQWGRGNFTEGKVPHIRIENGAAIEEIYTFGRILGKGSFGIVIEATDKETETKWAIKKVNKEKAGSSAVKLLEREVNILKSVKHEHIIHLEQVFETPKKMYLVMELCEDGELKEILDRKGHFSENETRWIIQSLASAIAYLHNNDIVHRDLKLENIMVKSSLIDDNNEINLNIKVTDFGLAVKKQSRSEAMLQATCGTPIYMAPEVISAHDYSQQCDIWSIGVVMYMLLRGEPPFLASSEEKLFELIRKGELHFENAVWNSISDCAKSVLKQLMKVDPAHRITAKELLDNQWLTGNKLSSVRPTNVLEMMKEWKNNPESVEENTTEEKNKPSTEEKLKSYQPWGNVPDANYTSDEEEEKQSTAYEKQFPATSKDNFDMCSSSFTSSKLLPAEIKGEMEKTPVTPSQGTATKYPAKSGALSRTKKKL

In the case of `Nc1n[nH]c2nnc(-c3c(-c4ccccc4)nn4ccccc34)cc12`, the residual activity in [1] was 63%; in test [2], 92%; in test [3] it was 69%; in test [4] it was 100%; in test [5], 83%; in test [6], 96%. Moreover, the residual activity in test [7] came out at 86%; in test [8], 99%; in [9] it was 96%; in [10], 92%; in test [11], 110%; in test [12], 90%. The residual activity in test [13] is 77%; in test [14], 87%; in test [15] it was 56%; in test [16] it was 90%; in test [17] it was 50%; in test [18], 87%. Besides, the residual activity in test [19] stood at 40%; in test [20], 75%.

`Nc1ccc2ncnc(NCCc3ccc(Oc4ccccc4)cc3)c2c1`: the residual activity was 75% in [1]; 117% in test [2]; 114% in test [3]; 114% in [4]; 70% in [5]; 104% in test [6]. The residual activity in test [7] amounted to 91%; in test [8], 106%; in test [9] it was 104%; in test [10], 93%; in test [11], 78%; in [12], 92%. Moreover, the residual activity in test [13] was 72%; in test [14] it was 103%; in test [15], 88%; in test [16], 90%; in test [17] it was 91%; in test [18], 110%. Besides, the residual activity in test [19] came to 92%; in test [20], 94%.

For the compound `O=C1NC(=O)/C(=C/c2ccc3c(c2)OC(F)(F)O3)S1`, the residual activity was determined as 119% in [1]; 118% in test [2]; 98% in test [3]; 102% in test [4]; 84% in [5]; 106% in test [6]. The residual activity amounted to 109% in test [7]; 112% in [8]; 95% in [9]; 121% in test [10]; 73% in test [11]; 96% in [12]. Further, the residual activity in test [13] worked out at 88%; in test [14], 100%; in [15], 74%; in [16], 113%; in [17], 105%; in [18] it was 103%. Also, the residual activity was 66% in [19] and 80% in test [20].
